This is an account of results in PubChem BioAssay (NCI).

About 83,000 compounds went through this panel and 20% of them were active in at least one assay; those are over-represented in the sample as a whole.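 Method: cells in 96-well plates; compound added at one concentration; 48 h incubation; percent growth measured; values under 10 scored active.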 Unmarked numbers belong to inactive results. Active and inactive are the calls of the source.

The subject of this assay is MDA-MB-468 breast. As to the kind of experiment: NCI-60 one-dose screen, 48 h (100 = growth as untreated, 0 = no growth, -100 = all killed). The note with it: 10 µM unless noted. On the procedure: Growth inhibition of the MDA-MB-468 human Breast tumor cell line is measured as a screen for anti-cancer activity. Cells are grown in 96 well plates and exposed to the test compound for 48 hours. Compounds are tested at a single concentration, which is 10^-5 M for most compounds. The reported endpoint is percent growth (GI% or GIPRCNT), where numbers from 0 - 100% represent growth inhibition, and numbers from -100% - 0 represent cell death. For example, a value of 40 represents 60% growth inhibition. A value of 0 means no net growth occurred over the course of the experiment. A value of -40 indicates 40% of cells at the beginning of the experiment died by the end of the experiment. A value of -100 means all cells are dead at the end of the experiment.
NCI-60 Human Tumor Cell Lines Screen was performed using the standard one-dose NCI protocol, which is described in more detail at https://dtp.cancer.gov/discovery_development/nci-60/default.htm.
Compounds with GIPRCNT values below 10 were considered active. Activity score was based on GIPRCNT using the following formula: […]
Score is 0 for GIPRCNT values of 100 or above, 50 for GIPRCNT values of 0, and 100 for GIPRCNT values of -100.
Consider `Nc1nc2cc(-c3ccc4ncnc(NCc5ccccc5)c4c3)ccc2o1`, for which the growth is -47.5% (active).
In the case of `COc1ccc(/C=C/c2nc3ccccc3n3c(-c4cccc([N+](=O)[O-])c4)nnc23)cc1`, the growth is -65% (active).
Regarding `O=C(CSc1nc2sc3c(c2c(=O)n1-c1ccc(Cl)cc1)CCCC3)N/N=C/C=C/c1ccccc1`, the growth is -81.6% (active).
With `O=Cc1cncc(-c2ccc3ncnc(N4CCc5cc(F)c(Cl)cc54)c3c2)c1`, the growth was -52.4% (active).
Consider `O=C(Cc1c(-c2ccccc2[N+](=O)[O-])n(-c2ncnc3c2c(-c2ccccc2)c(-c2ccccc2)n3Cc2ccccc2)[nH]c1=O)c1ccc(Cl)c(Cl)c1`, for which the growth is -23.5% (active).
On to `OC1CCC(Cn2c(C(F)(F)F)cc3c(Cl)ncnc32)CC1` (stereo not given), for which the growth is 9.1% (active).
To `Cc1ccc(C(=O)C[n+]2cccc3c4ccccc4ccc32)cc1` belongs -10.3% (active); to `COc1cc(CNC(=O)C[C@H](C)CCC=C(C)C)ccc1OCc1cn(-c2ccccc2F)nn1`, 57.7%; to `O=C1Nc2cc(-c3ccc(NS(=O)(=O)c4ccc(-c5ccccc5)cc4)cc3)ccc2/C1=C/c1ccc[nH]1`, -52.5% (active).
For `OCCn1cc(-c2nc3ccc4[nH]ncc4c3c3c2CCCC3)cn1`, the growth is 3.83% (active).
In the case of `CC1CCc2c(sc3nc(SCC(=O)c4cccc(Br)c4)n(-c4ccccc4)c(=O)c23)C1` (stereo not given), the growth is 29.6%.
To `Clc1ccc(CNc2nc(SCCN3CCOCC3)nc3c2cnn3CC(Cl)c2ccc(Br)cc2)cc1` (stereo not given) belongs 39.9%; to `C/C(=N/O)c1ccc(NC(=O)CSc2nnc(-c3ccc4nc(-c5ccc(Cl)cc5)[nH]c4c3)o2)cc1`, 122%.
On to `CC(=O)c1ccc2c(N)c(C(=O)Nc3ccc(C(F)(F)F)cc3)sc2n1`, for which the growth is 10.6%.
To `Nc1nn2c(-c3cc4cc(Br)ccc4oc3=O)ccnc2c1N=Nc1ccc(S(N)(=O)=O)cc1` belongs 64.7%; to `COc1ccc2ccccc2c1/C=C1\SC(=Nc2ccc(O)cc2)NC1=O`, -34.7% (active); to `Clc1ccccc1Nc1nnc(-c2c[nH]c3ccccc23)o1`, -22.5% (active).
For the molecule `O=C1/C(=C/C=C/c2ccco2)SC(=S)N1CC(=S)C1C=CS(=O)(=O)C1` (stereo not given), the growth was -16.5% (active).
For `COc1sc(/C=N/NC(=O)c2[nH]c3ccc(Br)cc3c2-c2ccccc2)cc1Br`, the growth was -14.5% (active).
Take `C[C@H]1[C@@H](CC(=O)N[C@@H](Cc2coc3ccccc23)B(O)O)O[C@@H]2OC3(C)CC[C@H]4[C@H](C)CC[C@@H]1[C@@]24O3`: the growth is -49.6% (active).
`NS(=O)(=O)c1ccc(Nc2nc(N/N=C/c3cc(Br)c(O)c(Br)c3)nc(Nc3ccccc3)n2)cc1`: the growth was -57.4% (active).
For the molecule `Cc1ccc(C2CC(c3ccc(S(=O)(=O)NCCNc4nc(N(C)C)nc(N5CCOCC5)n4)cc3)=Nc3c(N)nc(N)nc3N2)cc1` (stereo not given), the growth was 24.2%.
As to `Cc1ccccc1Nc1nnc(-c2c[nH]c3ccccc23)o1`, the growth is -35.5% (active).
As to `O=C(NN1C(=O)/C(=C/C=C/c2ccc([N+](=O)[O-])o2)SC1=S)c1ccncc1`, the growth was -73.9% (active).
`CCOc1ccccc1[C@H]1C(C(=O)c2ccc(Cl)cc2)C2(N[C@@H]1c1ccccc1)C(=O)Nc1ccc(Cl)cc12` (stereo not given in full): the growth is 4.39% (active).
Consider `Cc1nc2sccn2c1-c1nnc(SCC(C)C)o1`, for which the growth was 4.49% (active).
With `COc1cc2cc(C(=O)N3C[C@@H](CCl)c4c3cc(OC(=O)N(C)CCSSCCN3CCOCC3)c3ccccc43)[nH]c2c(OC)c1OC`, the growth was -77.3% (active).
With `Cc1ccc(C(=O)Nc2cc(-n3ccnc3)cc(C(F)(F)F)c2)cc1-n1cc(-c2cnc3cccnn23)nn1`, the growth is 121%.
With `OC(c1ccccc1)(c1ccccc1)C1CCN(c2ccc3nnc(Cl)n3n2)CC1`, the growth is 30.4%.
For the molecule `COc1ccc(-c2nc3ccccc3n2CC(=O)N=Nc2c(O)[nH]c3ccc(Br)cc23)cc1`, the growth is 56.1%.
Take `Nc1cc2ccccc2c(=O)n1NC(=O)c1ccccc1`: the growth was -35.4% (active).
For `O=C(Nc1ccc(-c2ccc3c(c2)NC(=O)/C3=C\c2ccc[nH]2)cc1)Nc1ccc(Cl)c(Cl)c1`, the growth is -16.8% (active).
Consider `N#Cc1cc(-c2ccnc(Nc3ccc(N4CCN(C5COC5)CC4)cc3)n2)ccc1N1CCCC1`, for which the growth is 38.8%.
Regarding `COc1ccc2[nH]c(=O)c(CSc3ccccc3Nc3nccc(-c4ccc(C(F)(F)F)cc4)n3)cc2c1`, the growth was 13.6%.
The same measure for `O=C(N/N=C/c1ccc(B(O)O)s1)c1[nH]c2ccc(Br)cc2c1-c1ccccc1`: -95.9% (active); for `Cc1ccc(-c2cc(C(=O)N=Nc3c(O)[nH]c4ccc(F)cc34)c3ccccc3n2)cc1`: 31.1%.
Take `NS(=O)(=O)c1ccc(Nc2nc(SCC(=O)c3ccc(F)cc3)nc3ccccc23)cc1`: the growth was 11.4%.
For the molecule `Cn1cc(-c2cc(N)n3nc(-c4c[nH]c5ccc(F)cc45)cc3n2)c2cccnc21`, the growth is -92.9% (active).
As to `COc1ccc(-c2cc(-c3cc(OC)c(OC)c(OC)c3)[nH]c(=O)c2C#N)cc1`, the growth is 79.8%.
In the case of `O=[N+]([O-])c1cccc(-c2nnc3c(/C=C/c4ccc(F)cc4)nc4ccccc4n23)c1`, the growth was 0.494% (active).
